Assay outcomes: PubChem, National Center for Advancing Translational Sciences (NCATS)
Sampled rows, rich in hits. Any-hit rate of the full collection: about 2.7%.
TGFb SMAD3 inh: TGF-b pathway inhibition | HepG2 CAGA-GFP TGF-b/SMAD3 reporter, GFP fluorescence, 18 h; TGF-beta stimulated, 500 pg/mL final | Potency, µM (highest dose often 46.1 µM), for inactives: at the top dose activity, negative = inhibition, most hits filed as inhibitors | 410,000 compounds, 1.2% hits | AID 588855; also: % is scaled to controls: 0 for no effect and ±100 for the full control effect; nearly all actives have a fitted effect of over 65% in size
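Using HEPG2 CAGA-GFP reporter cells at 1000 cells/well, we pinned test compounds, stimulated with recombinant TGF-beta (500 pg/mL final) and measured total well GFP after 18 h.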
12-LOX inh: blocks human arachidonate 12S-lipoxygenase | purified 12hLO, xylenol orange hydroperoxide absorbance | 580,000 compounds, 1.1% hits | AID 1671190 | P18054 | Potency, µM (series often up to 108 µM), inactives show top-dose activity change, negative = inhibition, most hits filed as inhibitors; also: % is scaled to controls: 0 for no effect and ±100 for the full control effect
Target sequence (P18054 whole entry, looked up): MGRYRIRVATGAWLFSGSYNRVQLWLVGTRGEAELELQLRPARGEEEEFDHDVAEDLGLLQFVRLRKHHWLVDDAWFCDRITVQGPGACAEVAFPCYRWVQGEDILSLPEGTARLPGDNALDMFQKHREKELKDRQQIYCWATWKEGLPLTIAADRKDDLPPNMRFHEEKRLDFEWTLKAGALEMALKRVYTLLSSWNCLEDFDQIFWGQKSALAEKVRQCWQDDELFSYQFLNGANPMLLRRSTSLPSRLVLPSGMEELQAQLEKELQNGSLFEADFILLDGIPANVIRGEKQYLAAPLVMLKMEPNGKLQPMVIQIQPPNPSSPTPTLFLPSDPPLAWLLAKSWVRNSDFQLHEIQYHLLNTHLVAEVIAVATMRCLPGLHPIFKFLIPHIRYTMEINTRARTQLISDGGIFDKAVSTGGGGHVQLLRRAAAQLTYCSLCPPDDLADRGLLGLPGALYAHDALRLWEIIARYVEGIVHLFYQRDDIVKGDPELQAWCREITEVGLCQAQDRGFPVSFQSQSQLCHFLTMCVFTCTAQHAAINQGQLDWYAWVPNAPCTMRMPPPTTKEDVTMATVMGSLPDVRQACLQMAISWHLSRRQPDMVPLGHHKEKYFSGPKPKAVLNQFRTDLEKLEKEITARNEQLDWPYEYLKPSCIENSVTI
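Purified human 12hLO (150 nM final) in 25 mM Hepes, 0.01% Triton X-100, pH 7.0 was preincubated 15 min at room temperature with compound. Then 40 uM arachidonic acid was added, 30 min. Hydroperoxide was read by Fe-XO absorbance ratio 573/405 nm.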
ATXN2 expr inh: ATXN2 expression inhibition; HEK-293 ATXN2-luciferase reporter, luminescence, 24 h; Potency, µM (top dose mostly 57 µM), for inactives: at the top dose activity change, negative = inhibition, usual class: inhibitors; 360,000 compounds, 0.72% hits; AID 1745845; also: % is scaled to controls: 0 for no effect and ±100 for the full control effect; nearly all actives have a fitted effect of over 55% in size
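qHTS (up to 57 uM final) was run with 24 h compound exposure of reporter cells at 37 °C. Each well was multiplexed: SteadyGlo luminescence measured ATXN2-luciferase expression after a fluorogenic Gly-Phe-AFC viability readout (25 uM final).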
ATXN viability: reduces viability in counter-screen for ATXN expression inhibitors | S2 cells (HEK-293 line with an ATXN2-luciferase reporter) viability, CellTiter-Fluor protease fluorescence, 24 h | Potency, µM (highest dose often 56.7 µM), usual class: cytotoxic | 400,000 compounds, 0.49% hits | AID 651635; also: nearly all actives have a fitted effect of over 40% in size
HepG2 viability: HepG2 cytotoxicity, counter-screen for TGF-b inhibitors; 410,000 compounds, 0.76% hits; HepG2 CAGA-GFP viability, ATP luminescence, 18 h; Potency, µM (series often up to 46.1 µM), without a hit: top-dose activity change, negative = cytotoxicity, most hits filed as cytotoxic
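CellTiter-Glo luminescence gave cytotoxicity after 18 hours at 37 degrees C. The cells were HepG2 CAGA-GFP in 1% FBS DMEM, stimulated with 500 pg/mL TGF-beta after compound addition. %Activity was normalised to no-cell wells (complete cell-killing) and DMSO (no toxicity), and curves were fitted and classified.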
* = called active by the depositor; i = inactive; ? = inconclusive; / = no result shown; ! = not confirmed by another sample; [ ] = dose if it differs, or a comment. Calls follow the shape of the dose curve; as a rule, active = well fitted curve in the direction sought with a large enough effect; inconclusive = small, poorly fitted or top-dose-only effect, or another doubt; inactive = no such curve, though single readings can be large; an effect the other way counts as inactive or inconclusive. Potency is read from the fitted curve at half-maximal effect.

SMILES | TGFb SMAD3 inh | 12-LOX inh | ATXN2 expr inh | ATXN viability | HepG2 viability
CCS(=O)(=O)c1ccc2oc(Nc3ccc(C(C)C)cc3)nc2c1 | 11% | 7.1µM* | 3% | i | -5%
CCC(=O)Nc1ccc2oc(-c3ccc(OC)c(Br)c3)nc2c1 | / | -6% | / | / | /
O=C(NCC1CCN(c2cc(-c3ccccc3)[nH]n2)CC1)c1n[nH]c2c1CCCC2 | / | 64% | / | / | /
O=C(NCCN1CCC(n2c(=O)[nH]c3ccccc32)CC1)c1cccc(F)c1 | / | 45µM* | 5% | i | /
Cc1nc2ccc(NC(=O)c3n[nH]c(=O)c4ccccc34)cc2s1 | / | -11% | / | / | /
CCCCC(=O)N/N=C/c1ccc(C)cc1 | / | -1% | / | / | /
COc1cc(=O)n2c(c1C(=O)Nc1ccc(Br)cc1)CCCC2 | / | 7% | / | / | /
Oc1ccc(Br)cc1-c1cc(-c2ccccc2Cl)[nH]n1 | -29% | -1% | 4% | i | -22%
CC(C)(C)OC(=O)[C@H](Cc1ccccc1)NC(=O)c1[nH]cnc1C(=O)Nc1ccccc1F | ? | -1% | ? | 18µM* | 11µM*
NC(=O)CC(NC(=O)Cc1cccc2ccccc12)c1ccc(N2CCCCCC2)c([N+](=O)[O-])c1 (stereo not given) | -28% | -21% | -12% | ? | -17%
O=C(Nc1ccccc1N1CCCC1)c1cccnc1 | 10% | ? | 5% | ? | -3%
CN(C)c1ccc(C=c2c3cc([N+](=O)[O-])ccc3n3c2cc(-c2ccccc2)[n+]3C)cc1 | ? | 7.9µM* | 28µM* | / | -73%
Cc1ccc(C2CC(=O)N3CN(Cc4ccccc4)CSC3=C2C#N)cc1 (stereo not given) | / | 5.6µM* | / | / | /
CSc1ccc(Nc2ncncc2-c2nc(-c3ccccc3)no2)cc1 | / | 21% | / | / | /
Cn1nnnc1Sc1ncnc2scc(-c3ccsc3)c12 | 13µM* | -3% | 14µM* | ? | -78%
COc1ccc(/C=N/Nc2cc(C)nc3ccccc23)cc1 | ? | 0% | ? | ? | -76%
Cc1cnc(CNc2ncncc2-c2ccccc2C(F)(F)F)cn1 | / | 22µM* | / | / | /
CCCNCc1ccc(-c2ccc(C(C)O)cc2)o1 (stereo not given) | / | -46% | / | / | /
O=C(Nc1ccc2c(c1)OCO2)C1CCN(C(=O)c2n[nH]c(=O)c3ccccc23)CC1 | / | -5% | / | / | /
CCn1cc(C(=O)NCc2ccccc2)c(=O)c2cc(F)c(N3CCN(C(=O)c4ccco4)CC3)cc21 | 20µM* | ? | ? | i | -49%
COc1ccc(CNC(=O)[C@H](C)NC(=O)c2cc3c(OC)ccc(OC)c3[nH]2)cc1 | / | -11% | / | / | /
c1coc(-c2nc3ccccc3nc2-c2ccco2)c1 | -2% | 50µM* | 3% | ? | -4%
Cc1noc(-c2cccs2)c1C(=O)NC(C)CCc1ccccc1 (stereo not given) | / | 35% | / | / | /
Cc1occc1C(=O)N/N=C/c1ccc2c(c1)OCO2 | 0% | -1% | ? | i | 11µM*
Cc1ccc(/C=C/C(=O)c2ccccc(=O)c2O)c(C)c1 | 13µM* | 32µM* | ? | ? | -58%
SMILES | TGFb SMAD3 inh | 12-LOX inh | ATXN2 expr inh | ATXN viability | HepG2 viability
CCCCCCCCCn1c2c(c(=N)c3c1CCC3)CCC2 | 4.5µM* | / | 2µM* | ? | -72%
COC[C@H]1C[C@@H](NCc2ccc(C)o2)[C@H](O)[C@@H]1O | / | 57%[176 µM] | / | / | /
O=C(OCc1cn([C@@H]2CN(CC3CCCCC3)[C@@H](c3ccccc3)C[C@H]2O)nn1)c1ccccc1 | 3% | -5% | ? | 25µM* | -6%
O=C(CN1CCCC1c1ccc2c(c1)OCCCO2)Nc1cccc(Cl)c1Cl (stereo not given) | / | -21% | / | / | /
O=C(C[C@H]1C/C=C\CC[C@H](Cc2ccc(F)cc2)C(=O)O[C@@H](c2ccccc2)CNC1=O)N[C@H](CO)Cc1ccccc1 | ? | ? | 0% | ? | -66%
Cc1ccc2c(c1)C(c1ccccc1)=Nc1ccc(C)cc1C(c1ccccc1)=N2 | / | -58% | / | / | /
CC1CCCCC1NC(=O)COC(=O)c1c2c(nc3ccccc13)/C(=C\c1ccco1)CC2 (stereo not given) | -12% | 16µM* | 9% | / | -7%
O=C(Nc1cc(F)cc(F)c1)c1ccc2ccccc2n1 | / | 13% | / | / | /
Cc1ccnc(NC(=O)c2ccc([N+](=O)[O-])s2)c1 | 13µM* | ? | -33% | i | -104%
COc1ccccc1C(=O)NCCc1csc(-c2ccc(C(F)(F)F)cc2)n1 | 8.9µM* | -24% | / | / | -61%
COc1ccc(-c2cc3ccc(OCCN4CCN(CCO)CC4)cc3oc2=O)cc1 | / | -4% | / | / | /
C[C@H](CO)N1C[C@H](C)[C@H](CN(C)Cc2ccncc2)Oc2ccc(NC(=O)Nc3ccc(C(F)(F)F)cc3)cc2CC1=O | 13µM* | -4% | ? | 28µM* | -59%
Cc1onc(-c2ccccc2)c1C(=O)N/N=C/c1cccc(O)c1 | -25% | -16% | -16% | i | -26%
Cc1ccc(NC(=S)NCc2ccc(Cl)cc2)c(C)c1 | -26% | 35µM* | ? | i | -26%
O=C(NCc1coc(-c2cccs2)n1)c1cccc(I)c1 | / | -28% | / | / | /
Cc1ccc(-c2nc(CN3CCCC3c3cc(C)no3)co2)cc1 (stereo not given) | / | -25% | / | / | /
Cc1cc(C)c2ccc(/C=N/O)nc2c1O | 18µM* | ? | / | i | -101%
COc1cc(OC)c(C(=O)Nc2cc(C(C)(C)C)on2)cc1OC | / | -8% | / | / | /
O=C(O)c1cccc(NC(=S)NC(=O)c2cccc(OCc3ccccc3)c2)c1 | -5% | i | 25% | i | -31%
CCOC(=O)CC(NS(=O)(=O)c1ccc2[nH]c3c(c2c1)CCCC3)c1ccccc1Cl (stereo not given) | 20µM* | 5% | / | / | -48%
Cc1ccc(NC(=S)NCC(C)N2CCCCC2C)cc1Cl (stereo not given) | / | -38% | / | / | /
CC(=O)NCCNc1nc(-c2cccc(NS(C)(=O)=O)c2)nc2ccccc12 | / | 2.2µM* | / | / | /
Fc1ccc(Nc2ncncc2-c2ccoc2)cc1 | / | 40µM* | / | / | /
COc1ccc(NC(=O)c2cc(Br)c(Br)s2)cn1 | ? | 13µM* | 9% | i | -41%
COc1ccc(C=O)c(OCc2cn(CC(=O)c3ccc(O)cc3)nn2)c1 | -3% | 1.3µM* | 0% | i | -19%
CCC1=NN(C(=O)c2ccc(Cl)cc2)C(O)(c2ccc(C)cc2)C1 (stereo not given) | 11µM* | ? | 5% | i | 13µM*
